{
  "source": "the supplement of paper PMC3334620",
  "note": "The full ranking holds about 33,000 sequences; the median of “E-score (-0.5 to 0.5)” is about -0.011, and the highest 2% start at about 0.28. The list comes from a sample in which the highest values are over-represented; it also holds similar and randomly drawn sequences.",
  "data": [
    {"target": "T1, Gcr1 (UniProt P07261)", "T1 sequence": "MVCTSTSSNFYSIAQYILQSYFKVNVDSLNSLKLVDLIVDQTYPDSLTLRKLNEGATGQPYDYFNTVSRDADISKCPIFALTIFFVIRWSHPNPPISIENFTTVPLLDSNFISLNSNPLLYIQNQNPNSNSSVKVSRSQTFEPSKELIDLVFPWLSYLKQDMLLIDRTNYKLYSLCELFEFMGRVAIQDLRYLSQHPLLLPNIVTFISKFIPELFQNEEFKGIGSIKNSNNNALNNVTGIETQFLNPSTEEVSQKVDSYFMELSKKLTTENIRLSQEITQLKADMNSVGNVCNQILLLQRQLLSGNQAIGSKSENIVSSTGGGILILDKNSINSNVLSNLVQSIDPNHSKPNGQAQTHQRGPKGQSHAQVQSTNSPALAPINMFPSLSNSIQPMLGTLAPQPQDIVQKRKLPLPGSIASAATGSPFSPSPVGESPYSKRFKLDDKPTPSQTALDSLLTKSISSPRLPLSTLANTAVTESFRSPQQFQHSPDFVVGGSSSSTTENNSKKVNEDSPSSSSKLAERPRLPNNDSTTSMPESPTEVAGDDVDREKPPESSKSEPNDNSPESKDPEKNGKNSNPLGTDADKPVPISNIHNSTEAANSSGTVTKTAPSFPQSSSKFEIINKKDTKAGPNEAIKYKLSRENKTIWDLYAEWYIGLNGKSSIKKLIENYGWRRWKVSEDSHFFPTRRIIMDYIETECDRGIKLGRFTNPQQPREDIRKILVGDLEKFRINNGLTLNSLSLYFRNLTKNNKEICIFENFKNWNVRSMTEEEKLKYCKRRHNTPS", "assay": "PBM E-score (8-mer binding enrichment) (E-score (-0.5 to 0.5)); higher = stronger / more preferred TF binding", "settings": "protein concentration: 100 nM; construct: GST-full length", "procedure": "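Universal 'all 10-mer' protein binding microarrays (Agilent AMADID 015681) probed with GST-tagged S. cerevisiae TFs (full-length or DBD) made by in vitro transcription/translation (PURExpress), about 100-200 nM. Bound TF was detected with fluorescent anti-GST. Each ungapped 8-mer (which stands for itself and its reverse complement) is scored by the PBM enrichment score (E-score), a modified Wilcoxon-Mann-Whitney statistic from -0.5 to +0.5, computed with the Universal PBM Analysis Suite. Scale: above 0.35 generally sequence-specific binding.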", "values": [
      {"sequence": "CGACCGTC", "PBM E-score": -0.41},
      {"sequence": "CTTTGGAA", "PBM E-score": 0.282},
      {"sequence": "ATTAGTGC", "PBM E-score": -0.00168},
      {"sequence": "GGCGTCCC", "PBM E-score": 0.362},
      {"sequence": "CGGGTTCC", "PBM E-score": 0.411},
      {"sequence": "CTACGAAG", "PBM E-score": 0.0785},
      {"sequence": "ACGTAGCA", "PBM E-score": -0.079},
      {"sequence": "TATTGCCA", "PBM E-score": 0.00643},
      {"sequence": "CCGCCCAC", "PBM E-score": 0.0451},
      {"sequence": "ACATACTG", "PBM E-score": 0.0904},
      {"sequence": "ATCCTACG", "PBM E-score": -0.00941},
      {"sequence": "CAGGCCGA", "PBM E-score": -0.0271},
      {"sequence": "CGCTGAGC", "PBM E-score": 0.0119},
      {"sequence": "GGCACCCC", "PBM E-score": 0.322},
      {"sequence": "CCACTACC", "PBM E-score": 0.125},
      {"sequence": "AGCTAGAG", "PBM E-score": -0.226},
      {"sequence": "GTGGGGTA", "PBM E-score": 0.286},
      {"sequence": "CGTAAGAG", "PBM E-score": -0.199},
      {"sequence": "GCGGAAGA", "PBM E-score": -0.195},
      {"sequence": "CCACTAAC", "PBM E-score": 0.21},
      {"sequence": "ATTCATAA", "PBM E-score": -0.0219},
      {"sequence": "GGGTGCCA", "PBM E-score": 0.414},
      {"sequence": "AACTTCCC", "PBM E-score": -0.0101},
      {"sequence": "ATGGCAGC", "PBM E-score": 0.0656},
      {"sequence": "CGAGACAG", "PBM E-score": -0.0925},
      {"sequence": "CATGGAAG", "PBM E-score": -0.0984},
      {"sequence": "AAGAAGCA", "PBM E-score": 0.165},
      {"sequence": "GTGTCCAA", "PBM E-score": 0.0511},
      {"sequence": "GAGAAAGA", "PBM E-score": -0.16},
      {"sequence": "ACGGAACC", "PBM E-score": 0.0697},
      {"sequence": "CCATACTA", "PBM E-score": 0.0399},
      {"sequence": "AGAATTCC", "PBM E-score": 0.164},
      {"sequence": "ACCCGCTC", "PBM E-score": -0.0223},
      {"sequence": "ACCCGCCC", "PBM E-score": -0.135},
      {"sequence": "GCGGAACC", "PBM E-score": 0.341},
      {"sequence": "AAAATTGG", "PBM E-score": 0.316},
      {"sequence": "ACTACCAC", "PBM E-score": 0.101},
      {"sequence": "GCGCTGCC", "PBM E-score": 0.0863},
      {"sequence": "GTCAGGAA", "PBM E-score": 0.104},
      {"sequence": "ATGGGCCA", "PBM E-score": -0.112},
      {"sequence": "CAGGCTTC", "PBM E-score": 0.213},
      {"sequence": "AAGGGAAC", "PBM E-score": 0.0126},
      {"sequence": "TATGAAGA", "PBM E-score": 0.0942},
      {"sequence": "GGGAGTGA", "PBM E-score": -0.0739},
      {"sequence": "GCGAGCGC", "PBM E-score": -0.0888},
      {"sequence": "CCGCAGCC", "PBM E-score": 0.223},
      {"sequence": "GTAAAGGA", "PBM E-score": 0.149},
      {"sequence": "CCGCTTCG", "PBM E-score": 0.0926},
      {"sequence": "AATGAGTA", "PBM E-score": 0.143},
      {"sequence": "ATGGAACA", "PBM E-score": -0.0319},
      {"sequence": "GTTCCTAA", "PBM E-score": 0.237},
      {"sequence": "ATACCGGG", "PBM E-score": 0.208},
      {"sequence": "CTGGGGTA", "PBM E-score": -0.0593},
      {"sequence": "CTTCCAAA", "PBM E-score": 0.338},
      {"sequence": "AACTTCGT", "PBM E-score": 0.173},
      {"sequence": "CCTCGAGC", "PBM E-score": -0.102},
      {"sequence": "ACTCCCTA", "PBM E-score": -0.0517},
      {"sequence": "CATAACCC", "PBM E-score": -0.121},
      {"sequence": "AACTGCCT", "PBM E-score": -0.0496},
      {"sequence": "AAACCAAA", "PBM E-score": 0.066},
      {"sequence": "ACAGACAT", "PBM E-score": -0.144},
      {"sequence": "CAAGCCAC", "PBM E-score": -0.124},
      {"sequence": "TCATTGGA", "PBM E-score": -0.0473},
      {"sequence": "CAGGCAGA", "PBM E-score": -0.0141},
      {"sequence": "GACGCTGA", "PBM E-score": 0.301},
      {"sequence": "CTAGCACC", "PBM E-score": 0.31},
      {"sequence": "GCAAACTA", "PBM E-score": 0.0887},
      {"sequence": "CGATGCTA", "PBM E-score": 0.266},
      {"sequence": "CACGGAAC", "PBM E-score": 0.0756},
      {"sequence": "TGTTCAAA", "PBM E-score": -0.014},
      {"sequence": "GAGGTGCC", "PBM E-score": 0.281},
      {"sequence": "AACCAGAT", "PBM E-score": 0.228},
      {"sequence": "TCAGGCCA", "PBM E-score": -0.118},
      {"sequence": "GAAGTCAA", "PBM E-score": 0.297},
      {"sequence": "ACGGCTGC", "PBM E-score": -0.014},
      {"sequence": "GGGCTACC", "PBM E-score": 0.302},
      {"sequence": "TATCCCCA", "PBM E-score": 0.052},
      {"sequence": "AGACGCGC", "PBM E-score": 0.289},
      {"sequence": "CGGTTAGC", "PBM E-score": -0.0704},
      {"sequence": "ATGGAATC", "PBM E-score": 0.29},
      {"sequence": "CTAATTTA", "PBM E-score": 0.291},
      {"sequence": "AAGGAATA", "PBM E-score": -0.159},
      {"sequence": "GTGTTCCA", "PBM E-score": 0.112},
      {"sequence": "AACCATAG", "PBM E-score": -0.00302},
      {"sequence": "CAAGCCGC", "PBM E-score": -0.00721},
      {"sequence": "AGCGTCTG", "PBM E-score": 0.175}
    ]}
  ]
}
